Measured values published in PubChem BioAssay (Tox21).
Where “and” joins values, the source holds several entries; their conditions need not be identical. Equal values may be shown once. Inconclusive results are not listed. Some structures have more than one record in an assay (separate samples or runs), and their calls can disagree. Calls of active or inactive are those of the source. Calls come from the whole dose curve; as a rule, active = well fitted curve in the direction sought with a large enough effect in the repeat runs; inconclusive = weak or mixed curves; inactive = no such curve, though single readings can be large; an effect the other way counts as inactive or inconclusive.

test: qHTS RealTime-Glo MT Cell Viability Assay in HEK293 cells - 16 hour (AID 1224872); settings: RealTime-Glo luminescence; series mostly up to 76.8 µM; activity change, negative = cytotoxicity: at the top concentration; note: nearly all actives have a fitted effect of over 50% in size; for activity change, negative = cytotoxicity: top concentration of the series differs between compounds
How it was run: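 Assay medium contained NanoLuc luciferase plus cell-permeant prosubstrate, added with HEK293 cells at 600 cells/well. After 5 h at 37 C/5% CO2 compounds were added; plates stayed at 37 C for 40 h with serial luminescence reads.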
% is set by controls: 0 for no effect and ±100 for the full control effect; potency is the fitted concentration of half-maximal effect.

Compound	activity change, negative = cytotoxicity	Potency
Cc1cc(C(F)(C(F)(F)F)C(F)(F)F)ccc1NC(=O)c1cccc(I)c1C(=O)NC(C)(C)CS(C)(=O)=O	-19.9% [at 35.3 µM] (inactive)	–
O=C(O)COc1nc(Cl)c(Cl)cc1Cl	5.11% (inactive)	–
ClC(Cl)=C(c1ccc(Cl)cc1)c1ccc(Cl)cc1	–	56.3 µM (active)
CCN(CC)C(=S)[S-].CCN(CC)C(=S)[S-].[Zn+2]	–	5.45 µM (active)
CCCCCCCCCCCCCCC(Br)C(=O)O (stereo not drawn)	-8.45% (inactive)	–
O=c1oc2ccccc2c(O)c1Cc1c(O)c2ccccc2oc1=O	12.6% [at 35.3 µM] (inactive)	–
ClC1=C(Cl)C2(Cl)C3C(Cl)C=CC3C1(Cl)C2(Cl)Cl (stereo not drawn)	–	43.8 µM (active) and 43.6 µM (active)
ClCc1ccc(Cl)cc1Cl	-1.65% (inactive)	–
Cc1cc(C(C)(C)c2cc(C)c(O)c(C)c2)cc(C)c1O	–	23.7 µM (active)
O=C(CCl)C(Cl)Cl	–	17.5 µM (active)
Clc1ccc(CO/N=C(\Cn2ccnc2)c2ccc(Cl)cc2Cl)c(Cl)c1	–	21.3 µM (active)
O=c1c(C2CC(c3ccc(-c4ccc(Br)cc4)cc3)Cc3ccccc32)c(O)sc2ccccc12 (stereo not drawn)	2.08% [at 35.3 µM] (inactive)	–
CC(=[OH+])/C=C(/C)[O-].CC(=[OH+])/C=C(\C)[O-].CC(=[OH+])/C=C(\C)[O-].[Al]	0.0066% (inactive)	–
Clc1ccc(-c2ccc(Cl)c(Cl)c2Cl)c(Cl)c1Cl	-19.4% (inactive)	–
CCC(C)c1cc([N+](=O)[O-])cc([N+](=O)[O-])c1OC(=O)C=C(C)C (stereo not drawn)	–	49 µM (active)
S=C(SSC(=S)N1CCCCC1)N1CCCCC1	–	16.9 µM (active)
CCCCCCCCCCCCCCCC[n+]1ccccc1	–	21.6 µM (active) [middle of 4 runs]
Nc1ccc(Cc2ccc(N)c(Cl)c2)cc1Cl	–	29.9 µM (active)
C=CCC1=C(C)C(OC(=O)C2C(C=C(C)C)C2(C)C)CC1=O (stereo not drawn)	–	20.7 µM (active)

Compound	activity change, negative = cytotoxicity	Potency
Oc1ccc2ccc3cccc4ccc1c2c34	–	15.5 µM (active)
Nc1c(Oc2ccccc2)cc(O)c2c1C(=O)c1ccccc1C2=O	–	10.7 µM (active)
CC(c1ccc(O)cc1)c1ccc(O)cc1	–	45.9 µM (active) and inactive
CC(C)(C)c1ccc(CSc2cnn(C(C)(C)C)c(=O)c2Cl)cc1	–	0.436 µM (active)
CC(C)[C@H](C(=O)OC(C#N)c1cccc(Oc2ccccc2)c1)c1ccc(OC(F)F)cc1 (stereo partly drawn)	-25.2% (inactive)	–
COP(=S)(OC)Oc1cc(Cl)c(Br)cc1Cl	-1.54% (inactive)	–
CCOP(=S)(OCC)SCCS(=O)(=O)CC	1.01% (inactive)	–
CS(=O)(=O)c1ccc(C(=O)C2C(=O)CCCC2=O)c([N+](=O)[O-])c1	–	12.5 µM (active)
CC[C@H]1C[C@@H]2C[C@H]3c4[nH]c5ccc(OC)cc5c4CCN(C2)[C@@H]13	-31.1% (inactive)	–
Nc1ccc(Sc2ccc(N)cc2)cc1	-12.5% (inactive)	–
NC(=O)c1ccc(N)nc1	-13.3% (inactive)	–
CN(C)[C@@H]1C(=O)C(C(N)=O)=C(O)[C@@]2(O)C(=O)C3=C(O)c4c(O)ccc(Cl)c4[C@@](C)(O)[C@H]3C[C@@H]12	-18.4% (inactive)	–
CCN(CC)c1c([N+](=O)[O-])cc(C(F)(F)F)c(N)c1[N+](=O)[O-]	–	12.3 µM (active)
N#Cc1c(-c2ccc(Cl)cc2)[nH]c(C(F)(F)F)c1Br	–	6.92 µM (active)
CCCOCC(=Nc1ccc(Cl)cc1C(F)(F)F)n1ccnc1	–	43.6 µM (active)
O=C1c2ccccc2C(=O)C1C(=O)C(c1ccccc1)c1ccc(Cl)cc1 (stereo not drawn)	1.84% (inactive)	–
O=C(O)C1C2CCC(O2)C1C(=O)O (stereo not drawn)	–	inactive
CCCCCCCCc1ccc(O)cc1	–	4.39 µM (active)

test: qHTS RealTime-Glo MT Cell Viability Assay in HepG2 cells - 8 hour (AID 1224873); settings: RealTime-Glo luminescence; series mostly up to 76.8 µM; viability change, negative = cytotoxic: at the top concentration; note: nearly all actives have a fitted effect of over 55% in size
How it was run: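 Real-time viability: cells seeded at 600 per well together with NanoLuc and cell-permeant prosubstrate, compounds added after 5 h incubation. Luminescence tracked at 0, 8, 16, 24, 32 and 40 h of exposure.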

Compound	viability change, negative = cytotoxic	Potency
Cc1cc(C(F)(C(F)(F)F)C(F)(F)F)ccc1NC(=O)c1cccc(I)c1C(=O)NC(C)(C)CS(C)(=O)=O	-7.09% [at 35.3 µM] (inactive)	–
O=C(O)COc1nc(Cl)c(Cl)cc1Cl	7.61% (inactive)	–
ClC(Cl)=C(c1ccc(Cl)cc1)c1ccc(Cl)cc1	–	inactive
ClCc1ccc(Cl)cc1Cl	1.35% (inactive)	–
O=C(CCl)C(Cl)Cl	-20.2% (inactive)	–
CC(=[OH+])/C=C(/C)[O-].CC(=[OH+])/C=C(\C)[O-].CC(=[OH+])/C=C(\C)[O-].[Al]	-21.9% (inactive)	–
Clc1ccc(-c2ccc(Cl)c(Cl)c2Cl)c(Cl)c1Cl	0.0183% (inactive)	–
S=C(SSC(=S)N1CCCCC1)N1CCCCC1	–	26.8 µM (active)
CCCCCCCCCCCCCCCC[n+]1ccccc1	–	57.5 µM (active) and 49 µM (active) and 48.3 µM (active)
Oc1ccc2ccc3cccc4ccc1c2c34	–	43.6 µM (active)
Nc1c(Oc2ccccc2)cc(O)c2c1C(=O)c1ccccc1C2=O	-14% [at 35.3 µM] (inactive)	–
CC(c1ccc(O)cc1)c1ccc(O)cc1	–	inactive
COP(=S)(OC)Oc1cc(Cl)c(Br)cc1Cl	-7.87% (inactive)	–
CCOP(=S)(OCC)SCCS(=O)(=O)CC	-10.9% (inactive)	–
CS(=O)(=O)c1ccc(C(=O)C2C(=O)CCCC2=O)c([N+](=O)[O-])c1	-8.83% (inactive)	–
CC[C@H]1C[C@@H]2C[C@H]3c4[nH]c5ccc(OC)cc5c4CCN(C2)[C@@H]13	-0.515% (inactive)	–
Nc1ccc(Sc2ccc(N)cc2)cc1	-7.56% (inactive)	–
NC(=O)c1ccc(N)nc1	2.37% (inactive)	–
CN(C)[C@@H]1C(=O)C(C(N)=O)=C(O)[C@@]2(O)C(=O)C3=C(O)c4c(O)ccc(Cl)c4[C@@](C)(O)[C@H]3C[C@@H]12	3.91% (inactive)	–
O=C1c2ccccc2C(=O)C1C(=O)C(c1ccccc1)c1ccc(Cl)cc1 (stereo not drawn)	-18% (inactive)	–
O=C(O)C1C2CCC(O2)C1C(=O)O (stereo not drawn)	–	inactive
